Reference: the supplement of paper PMC4022240
± gives the standard deviation.

Experiments:
Experiment in all cases: peptide microarray binding signal (635 nm), min-max normalized on array (fraction of array maximum); higher = stronger binding
Details in all cases: peptide region: H3 20-32
[1] = molecular target: T1, HaloTag-ATRX ADD domain (163-292)
T1 chain: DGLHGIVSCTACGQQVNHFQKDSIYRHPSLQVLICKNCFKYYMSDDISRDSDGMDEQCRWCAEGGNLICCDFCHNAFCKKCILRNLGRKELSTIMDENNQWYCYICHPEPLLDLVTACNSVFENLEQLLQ
Summary of the method: (§1)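 Within each library, mean intensities of triplicate spots were min-max scaled to give the binding signal. The spots were histone 13-mer peptide–cellulose conjugates on nitrocellulose with a Cy3 tracer, blocked overnight at 4°C. They were then probed for 1 h at 4°C using biotin-labelled HaloTag reader fusions (10 nM to 1 μM) with streptavidin-Alexa Fluor 647 or rabbit histone antibodies (1:10,000 to 1:2,000) with anti-rabbit Alexa 647, and scanned at 635 nm for signal and 532 nm for misprints on an Axon GenePix 4000B.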

[2] = molecular target: HaloTag-ING2 PHD (mouse Ing2 200-280)
Summary of the method: as §1

[3] = molecular target: anti-H3K4me3 antibody ab8580
Summary of the method: as §1

[4] = molecular target: anti-H3K9me3 antibody ab8898
Summary of the method: as §1

[5] = peptide modifications: H3R26me2s H3K27ac, binder concentration: 1:2,000 dilution
[6] = peptide modifications: H3R26me2s H3K27ac, binder concentration: 1:10,000 dilution
[7] = peptide modifications: H3R26me1 H3K27me1, binder concentration: 1:2,000 dilution
[8] = peptide modifications: H3R26me1 H3K27me1, binder concentration: 1:10,000 dilution
[9] = peptide modifications: H3T22ph H3K23ac, binder concentration: 1:2,000 dilution
[10] = peptide modifications: H3T22ph H3K23ac, binder concentration: 1:10,000 dilution
[11] = peptide modifications: H3S28ph, binder concentration: 1:2,000 dilution
[12] = peptide modifications: H3S28ph, binder concentration: 1:10,000 dilution
[13] = peptide modifications: H3R26cit H3K27me2, binder concentration: 1:2,000 dilution
[14] = peptide modifications: H3R26cit H3K27me2, binder concentration: 1:10,000 dilution
[15] = peptide modifications: H3R26me1 H3K27me3, binder concentration: 1:2,000 dilution
[16] = peptide modifications: H3R26me1 H3K27me3, binder concentration: 1:10,000 dilution
[17] = peptide modifications: H3R26me2s H3K27me3, binder concentration: 1:2,000 dilution
[18] = peptide modifications: H3R26me2s H3K27me3, binder concentration: 1:10,000 dilution
[19] = peptide modifications: H3R26me2a H3K27me2, binder concentration: 1:2,000 dilution
[20] = peptide modifications: H3R26me2a H3K27me2, binder concentration: 1:10,000 dilution
[21] = peptide modifications: H3R26me2a, binder concentration: 1:2,000 dilution
[22] = peptide modifications: H3R26me2a, binder concentration: 1:10,000 dilution
[23] = peptide modifications: H3R26me2a H3K27me3, binder concentration: 1:2,000 dilution
[24] = peptide modifications: H3R26me2a H3K27me3, binder concentration: 1:10,000 dilution

B1: H3 20-32 L A T K A A Rme2s Kac S A P A T (peptide)
chain: LATKAARKSAPAT
- peptide microarray binding signal ([1]; peptide modifications: H3R26me2s H3K27ac, binder concentration: 50 nM): 0.00495 ± 0.00035
- peptide microarray binding signal ([1]; peptide modifications: H3R26me2s H3K27ac, binder concentration: 500 nM): 0.00714 ± 0.00025
- peptide microarray binding signal ([2]; peptide modifications: H3R26me2s H3K27ac, binder concentration: 10 nM): 0.0155 ± 0.00088
- peptide microarray binding signal ([2]; peptide modifications: H3R26me2s H3K27ac, binder concentration: 100 nM): 0.0127 ± 0.00058
- peptide microarray binding signal [3, 5]: 0.00574 ± 0.0007
- peptide microarray binding signal [3, 6]: 0.00491 ± 7.1e-05
- peptide microarray binding signal [4, 5]: 0.0064 ± 0.0001
- peptide microarray binding signal [4, 6]: 0.00715 ± 0.0006

B2: H3 20-32 L A T K A A Rme Kme S A P A T (peptide)
chain: LATKAARKSAPAT
- peptide microarray binding signal ([1]; peptide modifications: H3R26me1 H3K27me1, binder concentration: 50 nM): 0.00489 ± 4.8e-05
- peptide microarray binding signal ([1]; peptide modifications: H3R26me1 H3K27me1, binder concentration: 500 nM): 0.00657 ± 0.0021
- peptide microarray binding signal ([2]; peptide modifications: H3R26me1 H3K27me1, binder concentration: 10 nM): 0.00794
- peptide microarray binding signal ([2]; peptide modifications: H3R26me1 H3K27me1, binder concentration: 100 nM): 0.0109 ± 0.00039
- peptide microarray binding signal [3, 7]: 0.00355 ± 0.00035
- peptide microarray binding signal [3, 8]: 0.00474 ± 0.00018
- peptide microarray binding signal [4, 7]: 0.0024 ± 8.4e-05
- peptide microarray binding signal [4, 8]: 0.001557 ± 1.5e-05

B3: H3 20-32 L A Tph Kac A A R K S A P A T (peptide)
chain: LATKAARKSAPAT
- peptide microarray binding signal ([1]; peptide modifications: H3T22ph H3K23ac, binder concentration: 50 nM): 0.00602 ± 0.00043
- peptide microarray binding signal ([1]; peptide modifications: H3T22ph H3K23ac, binder concentration: 500 nM): 0.0111 ± 0.0014
- peptide microarray binding signal ([2]; peptide modifications: H3T22ph H3K23ac, binder concentration: 10 nM): 0.0199 ± 0.0011
- peptide microarray binding signal ([2]; peptide modifications: H3T22ph H3K23ac, binder concentration: 100 nM): 0.0259 ± 0.00072
- peptide microarray binding signal [3, 9]: 0.00476 ± 0.00081
- peptide microarray binding signal [3, 10]: 0.00616 ± 0.00082
- peptide microarray binding signal [4, 9]: 0.00257 ± 0.00028
- peptide microarray binding signal [4, 10]: 0.00202

B4: H3 20-32 L A T K A A R K Sph A P A T (peptide)
chain: LATKAARKSAPAT
- peptide microarray binding signal ([1]; peptide modifications: H3S28ph, binder concentration: 50 nM): 0.013 ± 0.00031
- peptide microarray binding signal ([1]; peptide modifications: H3S28ph, binder concentration: 500 nM): 0.00843 ± 0.0004
- peptide microarray binding signal ([2]; peptide modifications: H3S28ph, binder concentration: 10 nM): 0.01074 ± 4.2e-05
- peptide microarray binding signal ([2]; peptide modifications: H3S28ph, binder concentration: 100 nM): 0.0104 ± 0.00034
- peptide microarray binding signal [3, 11]: 0.001057 ± 8.9e-06
- peptide microarray binding signal [3, 12]: 0.00126
- peptide microarray binding signal [4, 11]: 0.00116 ± 2.3e-05
- peptide microarray binding signal [4, 12]: 0.00144 ± 2.8e-05

B5: H3 20-32 L A T K A A Rcit Kme2 S A P A T (peptide)
chain: LATKAARKSAPAT
- peptide microarray binding signal ([1]; peptide modifications: H3R26cit H3K27me2, binder concentration: 50 nM): 0.00414 ± 5.8e-05
- peptide microarray binding signal ([1]; peptide modifications: H3R26cit H3K27me2, binder concentration: 500 nM): 0.00333 ± 0.00011
- peptide microarray binding signal ([2]; peptide modifications: H3R26cit H3K27me2, binder concentration: 10 nM): 0.00692 ± 0.00014
- peptide microarray binding signal ([2]; peptide modifications: H3R26cit H3K27me2, binder concentration: 100 nM): 0.00843 ± 0.00034
- peptide microarray binding signal [3, 13]: 0.00262 ± 0.00016
- peptide microarray binding signal [3, 14]: 0.00314 ± 4.6e-05
- peptide microarray binding signal [4, 13]: 0.00196 ± 6.8e-05
- peptide microarray binding signal [4, 14]: 0.00167 ± 4.8e-05

B6: H3 20-32 L A T K A A Rme Kme3 S A P A T (peptide)
chain: LATKAARKSAPAT
- peptide microarray binding signal ([1]; peptide modifications: H3R26me1 H3K27me3, binder concentration: 50 nM): 0.00668 ± 0.00028
- peptide microarray binding signal ([1]; peptide modifications: H3R26me1 H3K27me3, binder concentration: 500 nM): 0.019 ± 0.0018
- peptide microarray binding signal ([2]; peptide modifications: H3R26me1 H3K27me3, binder concentration: 10 nM): 0.0343 ± 0.0033
- peptide microarray binding signal ([2]; peptide modifications: H3R26me1 H3K27me3, binder concentration: 100 nM): 0.0417 ± 0.0052
- peptide microarray binding signal [3, 15]: 0.0743 ± 0.016
- peptide microarray binding signal [3, 16]: 0.0599 ± 0.0085
- peptide microarray binding signal [4, 15]: 0.162 ± 0.016
- peptide microarray binding signal [4, 16]: 0.0985 ± 0.023

B7: H3 20-32 L A T K A A Rme2s Kme3 S A P A T (peptide)
chain: LATKAARKSAPAT
- peptide microarray binding signal ([1]; peptide modifications: H3R26me2s H3K27me3, binder concentration: 50 nM): 0.00342 ± 5.6e-05
- peptide microarray binding signal ([1]; peptide modifications: H3R26me2s H3K27me3, binder concentration: 500 nM): 0.003095 ± 2.4e-05
- peptide microarray binding signal ([2]; peptide modifications: H3R26me2s H3K27me3, binder concentration: 10 nM): 0.00889 ± 0.00023
- peptide microarray binding signal ([2]; peptide modifications: H3R26me2s H3K27me3, binder concentration: 100 nM): 0.00808 ± 0.00038
- peptide microarray binding signal [3, 17]: 0.0443 ± 0.0026
- peptide microarray binding signal [3, 18]: 0.0353 ± 0.0044
- peptide microarray binding signal [4, 17]: 0.082 ± 0.006
- peptide microarray binding signal [4, 18]: 0.0554 ± 0.0085

B8: H3 20-32 L A T K A A Rme2a Kme2 S A P A T (peptide)
chain: LATKAARKSAPAT
- peptide microarray binding signal ([1]; peptide modifications: H3R26me2a H3K27me2, binder concentration: 50 nM): 0.004984 ± 4.8e-05
- peptide microarray binding signal ([1]; peptide modifications: H3R26me2a H3K27me2, binder concentration: 500 nM): 0.00857 ± 0.00072
- peptide microarray binding signal ([2]; peptide modifications: H3R26me2a H3K27me2, binder concentration: 10 nM): 0.0166 ± 0.00092
- peptide microarray binding signal ([2]; peptide modifications: H3R26me2a H3K27me2, binder concentration: 100 nM): 0.0255 ± 0.00049
- peptide microarray binding signal [3, 19]: 0.0097 ± 0.0011
- peptide microarray binding signal [3, 20]: 0.0118 ± 0.00089
- peptide microarray binding signal [4, 19]: 0.0051 ± 0.00036
- peptide microarray binding signal [4, 20]: 0.00363 ± 7.8e-05

B9: H3 20-32 L A T K A A Rme2a K S A P A T (peptide)
chain: LATKAARKSAPAT
- peptide microarray binding signal ([1]; peptide modifications: H3R26me2a, binder concentration: 50 nM): 0.00357 ± 0.0001
- peptide microarray binding signal ([1]; peptide modifications: H3R26me2a, binder concentration: 500 nM): 0.00624 ± 0.00038
- peptide microarray binding signal ([2]; peptide modifications: H3R26me2a, binder concentration: 10 nM): 0.00806 ± 0.00052
- peptide microarray binding signal ([2]; peptide modifications: H3R26me2a, binder concentration: 100 nM): 0.0122 ± 0.0012
- peptide microarray binding signal [3, 21]: 0.00525 ± 0.00065
- peptide microarray binding signal [3, 22]: 0.004907 ± 3.6e-05
- peptide microarray binding signal [4, 21]: 0.00334 ± 0.00044
- peptide microarray binding signal [4, 22]: 0.00294 ± 6.7e-05

B10: H3 20-32 L A T K A A Rme2a Kme3 S A P A T (peptide)
chain: LATKAARKSAPAT
- peptide microarray binding signal ([1]; peptide modifications: H3R26me2a H3K27me3, binder concentration: 50 nM): 0.00539 ± 0.00011
- peptide microarray binding signal ([1]; peptide modifications: H3R26me2a H3K27me3, binder concentration: 500 nM): 0.0116
- peptide microarray binding signal ([2]; peptide modifications: H3R26me2a H3K27me3, binder concentration: 10 nM): 0.0206 ± 0.0011
- peptide microarray binding signal ([2]; peptide modifications: H3R26me2a H3K27me3, binder concentration: 100 nM): 0.0261 ± 0.0021
- peptide microarray binding signal [3, 23]: 0.0393 ± 0.004
- peptide microarray binding signal [3, 24]: 0.0294 ± 0.0026
- peptide microarray binding signal [4, 23]: 0.0809 ± 0.0092
- peptide microarray binding signal [4, 24]: 0.052 ± 0.0034
